Laboratory results reported in the supplement of paper PMC12350171.
Counter-ions that a name gives are not always drawn. Values without a mark were called inactive.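 The calls were made as follows: active = AUC significantly below DMSO controls by Student t-fit with adjusted P under 0.01; inactive = not significantly reduced.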

System: Haemophilus parainfluenzae
Experiment: growth AUC normalised to DMSO control (fraction of control); higher = less growth inhibition, active = hit call of the paper
Settings: 20 µM
Procedure, shortened: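 Hemin and NAD were added to the medium for Haemophilus parainfluenzae. All pathogens, after two anaerobic passages, were inoculated at a starting OD578 of 0.01 into pre-reduced mGAM plates with 20 μM compound and 1% DMSO under breathable seals, and OD578 was read hourly for 24 h in three biological replicates. AUC of each growth curve was obtained with the trapezoidal rule up to the exponential-to-stationary transition and normalised to DMSO controls from the same plate.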

Row | Compound | growth AUC normalised to DMSO control
1 | COc1ccc(CN(CCN(C)C)c2ccccn2)cc1 [Pyrilamine maleate] | 0.99
2 | CN1CCN(CCCN2c3ccccc3Sc3ccc(S(=O)(=O)N(C)C)cc32)CC1 [Thioproperazine dimesylate] | 1.01
3 | C#CCN(C)CCCOc1ccc(Cl)cc1Cl [Clorgyline hydrochloride] | 0.943
4 | COc1ccc2c(c1)N(C[C@H](C)CN(C)C)c1ccccc1S2 [Methotrimeprazine maleate salt] | 1.04
5 | Cc1cccc(N(C)C(=S)Oc2ccc3ccccc3c2)c1 [Tolnaftate] | 1
6 | CCS(=O)(=O)CCn1c([N+](=O)[O-])cnc1C [Tinidazole] | 0.987
7 | CCCSc1ccc2[nH]c(NC(=O)OC)nc2c1 [Albendazole] | 1.08
8 | COC(=O)Nc1nc2cc(Sc3ccccc3)ccc2[nH]1 [Fenbendazole] | 1.04
9 | OCCN1C[C@H](O)[C@@H](O)[C@H](O)[C@H]1CO [Miglitol] | 0.925
10 | CN1C2CCCC1CC(NC(=O)c1nn(C)c3ccccc13)C2 (stereo not drawn) [Granisetron] | 1.02
11 | CCn1cc(C(=O)O)c(=O)c2ccc(C)nc21 [Nalidixic acid sodium salt] | 0.813 (active)
12 | CC(C)NC(=N)NC(=N)Nc1ccc(Cl)cc1 [Proguanil hydrochloride] | 0.973
13 | CC(CN(C)C)C(C)(O)Cc1ccc(Cl)cc1 (stereo not drawn) [Clobutinol hydrochloride] | 0.963
